Test results: the supplement of paper PMC12340641
The full ranking holds about 1,000 compounds; the median of “relative growth recovery (pomalidomide 10 uM = 100%, DMSO = 0%)” is about -1.6, and the highest 2% start at about 21. The entries come from a sample that favours the highest values as a whole.

system: HEK293FT dCK*-IKZF1; assay: relative growth recovery (pomalidomide 10 uM = 100%, DMSO = 0%); higher = more growth rescue (IKZF1 fusion degradation); conditions: compound concentration: 5 uM; AraC concentration: 0.3 uM; overnight pretreatment + 4 days AraC
Experimental: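 Growth recovery screen of the molecular-glue-like (Specs) library. HEK293FT cells expressing a dCK*-IKZF1 fusion (primary) or dCK* alone (counter) were pretreated overnight with compound at 5 uM, then given 0.3 uM AraC for 4 days. Hoechst nuclei were counted by imaging. Primary: normalised to pomalidomide (100%) and DMSO (0%), mean of 2 replicates. Counter: normalised to no-AraC (100%) and AraC+DMSO (0%), single replicate.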

Going from Cc1cnc(Nc2cccc(C3CCN(C(=O)C4(NC(=O)C(C)(C)C)CCCCC4)CC3)n2)s1 to Cc1cnc(Nc2cccc(C3CCN(C(=O)C4(N)CCCCC4)CC3)n2)s1, the relative growth recovery falls from -12.6% to -17.6%.

Going from O=S(=O)(Nc1ccc(S(=O)(=O)Nc2ncccn2)cc1)c1ccc(Cl)cc1 to Cc1ccc(S(=O)(=O)Nc2ccc(S(=O)(=O)Nc3ncccn3)cc2)cc1, the relative growth recovery rises from -4.2% to -3.26%.

Compared with CCCc1cnc(Nc2cccc(C3(CO)CCN(C(=O)C4CCCCC4)CC3)n2)s1, Cc1cnc(Nc2cccc(C3(C(N)=O)CCN(C(=O)C4CCCCC4)CC3)n2)s1 is lower in relative growth recovery: -17% for the first, -18.2% for the second.

Going from O=C(C1CCCCC1)N1CCOC(c2cccc(Nc3ncc(Cc4ccccc4)s3)n2)C1 (configuration not stated) to Cc1cnc(Nc2cccc(C3CN(C(=O)C4CCCCC4)CCO3)n2)s1 (configuration not stated), the relative growth recovery falls from 2.33% to -11.7%.

Going from Cc1nc(Nc2cccc(C3CN(C(=O)CCc4c(C)n[nH]c4C)CCO3)n2)sc1C (configuration not stated) to Cc1nc(Nc2cccc(C3CCN(C(=O)CCc4c(C)n[nH]c4C)CC3)n2)sc1C, the relative growth recovery rises from -0.835% to 26%.

Compared with Cc1csc(Nc2cccc(C3CCCN3C(=O)c3ccc4[nH]c(C(C)C)nc4c3)n2)n1 (configuration not stated), Cc1ccc2[nH]nc(C(=O)N3CCCC3c3cccc(Nc4nc(C)cs4)n3)c2c1 (configuration not stated) is lower in relative growth recovery: 36.3% for the first, -0.105% for the second.

Going from Cc1cnc(NC(=O)CN2CCC(c3cccc(Nc4nc(C)c(C)s4)n3)CC2)s1 to Cc1cnc(NC(=O)CN2CCC(c3cccc(Nc4ncc(C)s4)n3)CC2)s1, the relative growth recovery falls from 30.3% to -13.8%.

Compared with Cc1nc(Nc2cccc(C3CCCN3C(=O)c3ccc(=O)n(C)n3)n2)sc1C (configuration not stated), Cc1cnc(C(=O)N2CCCC2c2cccc(Nc3nc(C)c(C)s3)n2)cn1 (configuration not stated) is lower in relative growth recovery: 5.83% for the first, 4.79% for the second.

Going from Cc1ccn2cc(C(=O)N3CCCC3c3cccc(Nc4nc(C)c(C)s4)n3)nc2c1 (configuration not stated) to Cc1nc(Nc2cccc(C3CCCN3C(=O)COc3ccc(F)cc3)n2)sc1C (configuration not stated), the relative growth recovery falls from 39.7% to 14.4%.

First: COCCC(=O)N1CCC(c2cccc(Nc3nc(C)c(C)s3)n2)CC1
Second: COCCC(=O)N1CCC(c2cccc(Nc3ncc(C)s3)n2)CC1
The relative growth recovery of the first is higher: 9.99% for the first, -3.65% for the second.

Compared with Cc1csc(Nc2cccc(C3CCCN3C(=O)c3ccc4c(c3)CCCN4C)n2)n1 (configuration not stated), Cc1csc(Nc2cccc(C3CCCN3C(=O)Cc3ccc(F)cc3)n2)n1 (configuration not stated) is lower in relative growth recovery: 7.5% for the first, 3.22% for the second.

Going from Cc1cnc(Nc2cccc(C3CCN(CC(=O)Nc4c(F)cccc4F)CC3)n2)s1 to COc1ccc(NC(=O)CN2CCC(c3cccc(Nc4ncc(C)s4)n3)CC2)cc1, the relative growth recovery rises from -13.4% to -11%.

First: CC(=O)N1CCC(c2cccc(Nc3ncc(C)s3)n2)CC1
Second: Cc1cnc(Nc2cccc(C3CCN(C(=O)c4cccnc4)CC3)n2)s1
The relative growth recovery of the first is lower: -19% for the first, -18.6% for the second.

Compared with CCOCc1ccc(C(=O)N2CCC(c3cccc(Nc4ncc(C)s4)n3)CC2)cc1, Cc1cnc(Nc2cccc(C3CCN(C(=O)c4cccc5cccnc45)CC3)n2)s1 is lower in relative growth recovery: 29.5% for the first, -2% for the second.

Compared with Cc1csc(Nc2cccc(C3CCN(CC(=O)NCc4ccccn4)CC3)n2)n1, COc1ccc(NC(=O)CN2CCC(c3cccc(Nc4nc(C)cs4)n3)CC2)cc1 is higher in relative growth recovery: -8.2% for the first, 32.9% for the second.

Compared with CC(=O)Nc1ccc(S(=O)(=O)Nc2ncccn2)cc1, O=C(Nc1ccc(S(=O)(=O)Nc2ncccn2)cc1)C(F)(F)F is higher in relative growth recovery: -3.27% for the first, 12.6% for the second.

First: Cc1ccc2[nH]c3nc(SCC(=O)Nc4ccc(F)cc4)nnc3c2c1
Second: O=C(CSc1nnc2c(n1)[nH]c1ccccc12)Nc1ccc(F)cc1
The relative growth recovery of the first is lower: -0.35% for the first, 7.2% for the second.

Compared with Cc1cc(C)nc(NS(=O)(=O)c2ccc(NC(=S)NC(=O)/C=C/c3ccccc3)cc2)n1, Cc1cc(C)nc(NS(=O)(=O)c2ccc(NC(=S)NC(=O)c3ccc(F)c(F)c3)cc2)n1 is lower in relative growth recovery: -1.71% for the first, -2.13% for the second.

Going from CS(=O)(=O)NCC(=O)N1CCC(c2cccc(Nc3ncc(-c4ccccc4)s3)n2)CC1 to CN1CCN(CC(=O)N2CCC(c3cccc(Nc4ncc(-c5ccccc5)s4)n3)CC2)CC1, the relative growth recovery rises from -20.5% to -17.9%.

Going from COCCOCC(=O)Nc1ccc(S(=O)(=O)Nc2cc(C)nc(C)n2)cc1 to CC(=O)Nc1ccc(S(=O)(=O)Nc2cc(C)nc(C)n2)cc1, the relative growth recovery falls from -1.1% to -1.14%.

First: C[C@@H](N)C(=O)N1CCC(CO)(c2cccc(Nc3ncc(-c4ccccc4)s3)n2)CC1
Second: Cc1cnc(Nc2cccc(C3CN(C(=O)CN(CCC(C)C)c4ccccc4)CCO3)n2)s1 (configuration not stated)
The relative growth recovery of the first is lower: -18.2% for the first, -3.83% for the second.

Going from Cc1csc(Nc2cccc(C3CCN(CC(=O)N4CCC(C(N)=O)CC4)CC3)n2)n1 to Cc1csc(Nc2cccc(C3CCCN3C(=O)CO)n2)n1 (configuration not stated), the relative growth recovery falls from 5.36% to 1.4%.

Going from Cc1cnc(Nc2cccc(C3(C(=O)NCCO)CCN(C(=O)C4CCCCC4)CC3)n2)s1 to CC(=O)NC1(CC(=O)N2CCC(c3cccc(Nc4ncc(C)s4)n3)CC2)CCCCC1, the relative growth recovery falls from -5.96% to -11.7%.

Going from O=C(O)COCCOCCNc1cc2c(cc1F)C(=O)N(C1CCC(=O)NC1=O)C2=O (configuration not stated) to O=C1CCC(N2C(=O)c3ccc(N4CCC(C(=O)O)CC4)cc3C2=O)C(=O)N1 (configuration not stated), the relative growth recovery rises from -7.7% to 1.72%.

Going from O=C(CSc1nc2cc(Cl)ccc2[nH]1)Nc1ncccn1 to Cc1cc(Cl)ccc1OCC(=O)Nc1ccc(S(=O)(=O)Nc2ncccn2)cc1, the relative growth recovery falls from -1.69% to -2.19%.

Going from COc1cc(NS(=O)(=O)c2ccc(NC(=O)CCl)cc2)nc(OC)n1 to COc1cc(NS(=O)(=O)c2ccc(NC(=O)COc3ccc(C)cc3)cc2)nc(OC)n1, the relative growth recovery rises from -5.68% to 1.75%.

First: COc1ccc(Cl)c2c1[nH]c1nc(SCC(=O)Nc3ccc(Cl)cc3)nnc12
Second: COc1ccc(Cl)c2c1[nH]c1nc(SCC(=O)Nc3ccc(F)cc3)nnc12
The relative growth recovery of the first is higher: 2.88% for the first, -2.51% for the second.

Compared with Cc1cnc(Nc2cccc(C3CCCN3C(=O)Cn3cnc4ccccc43)n2)s1 (configuration not stated), Cc1csc(Nc2cccc(C3CCN(C(=O)c4nccc5ccccc45)CC3)n2)n1 is higher in relative growth recovery: -19.5% for the first, -0.34% for the second.

Going from CCCCc1cnc(Nc2cccc(C3CCN(C(=O)C(C)(C)NC(=O)OC(C)(C)C)CC3)n2)s1 to CCCc1cnc(Nc2cccc(C3CCN(C(=O)CN)CC3)n2)s1, the relative growth recovery falls from -15.7% to -15.8%.

First: O=C(O)CN1CCN(c2cccc3c2C(=O)N(C2CCC(=O)NC2=O)C3=O)CC1 (configuration not stated)
Second: CN(CCN1CCC(C(=O)O)CC1)c1cccc2c1C(=O)N(C1CCC(=O)NC1=O)C2=O (configuration not stated)
The relative growth recovery of the first is lower: 0.995% for the first, 5.47% for the second.

Compared with Cc1ccnc(NS(=O)(=O)c2ccc(NC(=O)c3cccs3)cc2)n1, Cc1ccnc(NS(=O)(=O)c2ccc(NC(=O)c3ccccc3C)cc2)n1 is lower in relative growth recovery: 3.83% for the first, -1.84% for the second.

Compared with Cc1ccc(C(C)C)c(OCC(=O)Nc2ccc(S(=O)(=O)Nc3ccccn3)cc2)c1, Cc1cc(Cl)ccc1OC(C)C(=O)Nc1ccc(S(=O)(=O)Nc2ccccn2)cc1 (configuration not stated) is higher in relative growth recovery: -1.57% for the first, 0.47% for the second.

First: COc1ccc(C(=O)Nc2ccc(S(=O)(=O)Nc3ccccn3)cc2)cc1
Second: O=C(Nc1ccc(S(=O)(=O)Nc2ncccn2)cc1)c1ccc([N+](=O)[O-])cc1
The relative growth recovery of the first is lower: -5.12% for the first, -0.33% for the second.

Going from Cc1ccc2[nH]c3nc(SCC(=O)Nc4ccc(C)c(Cl)c4)nnc3c2c1 to Cc1cc(NS(=O)(=O)c2ccc(NC(=O)COc3ccccc3Cl)cc2)nc(C)n1, the relative growth recovery rises from -24.6% to 3.46%.

Compared with COc1ccc(NS(=O)(=O)c2ccc(N)cc2)nn1, CCNc1nc(NCC)nc(NS(=O)(=O)c2ccc(N)cc2)n1 is lower in relative growth recovery: 3.75% for the first, 3.4% for the second.

Compared with O=C(CCCOc1ccc(Cl)cc1)Nc1ccc(S(=O)(=O)Nc2ncccn2)cc1, COc1ccc(OCCCC(=O)Nc2ccc(S(=O)(=O)Nc3ncccn3)cc2)cc1 is lower in relative growth recovery: 0.13% for the first, -3.56% for the second.

Going from Cc1ccnc(NS(=O)(=O)c2ccc(NC(=O)c3ccc(Cl)cc3[N+](=O)[O-])cc2)n1 to Cc1ccnc(NS(=O)(=O)c2ccc(NC(=O)c3ccc(C)c(C)c3)cc2)n1, the relative growth recovery rises from -0.255% to 1.75%.

First: Cc1cc(C)nc(NS(=O)(=O)c2ccc(/N=C3/NC(=O)CS3)cc2)n1
Second: Cc1cc(C)nc(NS(=O)(=O)c2ccc(Nc3nc(-c4cccnc4)cs3)cc2)n1
The relative growth recovery of the first is higher: -0.9% for the first, -1.15% for the second.

Compared with O=C(Nc1ccc(S(=O)(=O)Nc2ncccn2)cc1)c1cccc(Br)c1, COc1ccccc1OCC(=O)Nc1ccc(S(=O)(=O)Nc2ncccn2)cc1 is higher in relative growth recovery: -4.75% for the first, 1.59% for the second.

First: Cc1ccnc(NS(=O)(=O)c2ccc(NC(=O)c3ccc4c(c3)OCO4)cc2)n1
Second: CCCOc1ccc(C(=O)Nc2ccc(S(=O)(=O)Nc3nc(C)cc(C)n3)cc2)cc1
The relative growth recovery of the first is higher: 0.925% for the first, -2.85% for the second.

Going from CC(=O)N1CCCCC1c1csc(Nc2ccccn2)n1 (configuration not stated) to Cc1ccc(Nc2nc(C3CCCN(CC(N)=O)C3)cs2)nc1 (configuration not stated), the relative growth recovery falls from 1.36% to -5.75%.

First: Cc1cc(NS(=O)(=O)c2ccc(NC(=O)c3ccccc3C)cc2)nc(C)n1
Second: Cc1cc(NS(=O)(=O)c2ccc(NC(=O)CCCOc3ccc(Cl)cc3)cc2)nc(C)n1
The relative growth recovery of the first is lower: -1.93% for the first, -1.54% for the second.

First: O=C(CCn1ncc2c1CCCC2)N1CCOC(c2cccc(Nc3nccs3)n2)C1 (configuration not stated)
Second: Cc1cnc(Nc2cccc(C3CN(C(=O)CC4CCCCC4)CCO3)n2)s1 (configuration not stated)
The relative growth recovery of the first is higher: 14.7% for the first, -11.7% for the second.

First: CCC(C)(C)C(=O)Nc1ccc(S(=O)(=O)Nc2ncccn2)cc1
Second: Cc1cc(C)nc(NS(=O)(=O)c2ccc(NC(=O)COc3ccc(Cl)cc3)cc2)n1
The relative growth recovery of the first is lower: -5.08% for the first, 3.77% for the second.

First: Cc1ccnc(NS(=O)(=O)c2ccc(NS(=O)(=O)c3ccc(F)cc3)cc2)n1
Second: Cc1cc(C)nc(NS(=O)(=O)c2ccc(NC(=O)c3ccc(S(=O)(=O)N(C)C)cc3)cc2)n1
The relative growth recovery of the first is higher: -0.59% for the first, -5.78% for the second.

First: O=C(CN1CCC(c2cccc(Nc3nccs3)n2)CC1)Nc1ccc(F)cc1
Second: Cc1cnc(Nc2cccc(C3CCN(C(=O)C45CC6CC(CC(C6)C4)C5)CC3)n2)s1
The relative growth recovery of the first is higher: 9.19% for the first, 1.16% for the second.

Compared with Cc1cnc(Nc2cccc(C3CN(C(=O)C4CCOC4)CCO3)n2)s1 (configuration not stated), Cc1csc(Nc2cccc(C3CCCN3C(=O)CC3CC(C)(C)NC(C)(C)C3)n2)n1 (configuration not stated) is higher in relative growth recovery: -8.06% for the first, -0.835% for the second.

Compared with Cc1ccc(Oc2ccc(N3C(=O)c4ccc(Oc5ccc(N)cc5)cc4C3=O)cc2)cc1C, CC(=O)Nc1cccc(Oc2ccc3c(c2)C(=O)N(c2ccc(OC(C)=O)cc2)C3=O)c1 is higher in relative growth recovery: -8.53% for the first, -2.76% for the second.

CC(=O)Nc1ccc(S(=O)(=O)N(C#N)c2nc(C)cc(C)n2)cc1 gave a relative growth recovery of 4.26%.
